TDP1 inh: blocks human tyrosyl-DNA phosphodiesterase 1; recombinant TDP1, AlphaScreen DNA substrate cleavage; Potency, µM (highest dose often 130 µM), without a hit: top-dose activity change, negative = inhibition, actives largely listed as inhibitors; 0.28% of 350,000 active; further: nearly all actives have a fitted effect of over 40% in size
Target sequence (Q9NUW8 whole entry, looked up): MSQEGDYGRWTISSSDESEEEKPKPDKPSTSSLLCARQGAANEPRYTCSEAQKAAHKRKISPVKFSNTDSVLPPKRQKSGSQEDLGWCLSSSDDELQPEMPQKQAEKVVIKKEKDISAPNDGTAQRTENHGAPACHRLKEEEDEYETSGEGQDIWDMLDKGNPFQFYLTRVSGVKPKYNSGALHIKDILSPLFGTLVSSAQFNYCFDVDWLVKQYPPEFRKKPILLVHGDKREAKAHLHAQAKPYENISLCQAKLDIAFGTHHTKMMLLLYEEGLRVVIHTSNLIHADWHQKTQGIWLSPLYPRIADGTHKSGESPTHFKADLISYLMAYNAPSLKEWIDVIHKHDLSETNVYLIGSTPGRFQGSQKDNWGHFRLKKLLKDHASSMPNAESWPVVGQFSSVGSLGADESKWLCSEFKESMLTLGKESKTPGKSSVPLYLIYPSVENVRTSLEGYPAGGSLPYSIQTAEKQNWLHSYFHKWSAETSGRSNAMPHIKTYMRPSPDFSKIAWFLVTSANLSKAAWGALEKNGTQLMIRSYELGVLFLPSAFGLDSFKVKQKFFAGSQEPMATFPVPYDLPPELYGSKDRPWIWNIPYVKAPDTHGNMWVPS
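Tdp1 1 nM final; 15 min RT w/ cpd; substrate 15 nM, 5 min; beads 10 ug/ml, 10 min; AlphaScreen read. Neg ctrl: no enzyme.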
BLM inh-1: blocks DNA unwinding by human BLM helicase; Potency, µM (series often up to 56.1 µM), for inactives: top-dose activity change, negative = inhibition, actives largely listed as inhibitors; recombinant BLM DNA unwinding, fluorescence dequenching; P54132; 0.2% of 350,000 active;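 further: plate controls were vehicle for no effect and no enzyme for full effect; nearly all actives have a fitted effect of over 35% in size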
RECQ1 inh-1: RECQ1 (human) helicase inhibition | 0.54% of 240,000 active | P46063 | RECQ1 DNA unwinding, red fluorescence kinetic read | Potency, µM (series often up to 57.3 µM), for inactives: top-dose activity, negative = inhibition, usual class: inhibitors;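 further: plate controls were vehicle for no effect and no enzyme for full effect; nearly all actives have a fitted effect of over 30% in size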
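50 nM RECQ1T1 preincubated 15 min with compound in Tris pH 8.0 buffer with MgCl2, DTT, Tween-20 and 2.5 ug/ml poly(dI-dC); started with 200 nM TAMRA/BHQ-2 forked duplex and 2 mM ATP. Unwinding read as fluorescence (525/598 nm), two reads 2 h apart.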
APEX1 inh: APE1 (human) endonuclease inhibition; recombinant APE1, TAMRA/BHQ-2 abasic DNA cleavage fluorescence; 0.35% of 350,000 active; P27695; Potency, µM (series often up to 65.8 µM), without a hit: top-dose activity change, negative = inhibition, usual class: inhibitors;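 further: plate controls were vehicle for no effect and reference inhibitor for full effect; nearly all actives have a fitted effect of over 55% in size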
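0.75 nM APE1 + cpd, 15 min RT; start w/ 50 nM TAMRA/BHQ-2 THF-abasic dsDNA; kinetic fluor 525/598 nm ×3 reads @60 s; Δ(read3−read1); normalized to DMSO and NSC13755 control wells.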
GCN5L2 inh: blocks human GCN5L2 histone acetyltransferase. Q92830. GCN5L2 HAT assay, ThioGlo1 CoA-SH fluorescence. Potency, µM (doses to about 58.9 µM), for inactives: at the top dose activity change, negative = inhibition, most hits filed as inhibitors. 0.21% of 390,000 active
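qHTS, 1536-well. 20nM enzyme, pH 7.5 HEPES/EDTA/Tween-20 buffer; 15 min compound preinc., RT. Start: 75uM H3(1-25), 70uM AcCoA, 50uM ThioGlo1. Read Ex340/Em540 at t=0 (autofluorescence flag) and t=20 min.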
LMNA splice mod: LMNA splicing modulation; HeLa LMNA splicing GFP/RFP minigene ratio, 48 h; Potency, µM (highest dose often 46.1 µM), for inactives: at the highest dose ratio change, negative = inhibition, most hits filed as inhibitors; 0.01% of 200,000 active; active means well fitted inhibition curve with a large enough effect in the signal ratio, with a control signal flat, not every such curve was filed as active; inconclusive means small, poorly fitted or top-dose-only effect, or effect the other way, or a change in a side signal; the % refers to the signal ratio
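S3 HeLa cells stably expressing lamin A-EGFP splicing minigene plus DsRed2, 600 cells/well, 48 h compound exposure at 37C. Laser-scanning cytometry; analysed as GFP (500-530 nm)/RFP (575-640 nm) total intensity ratio; 0.5% DMSO vehicle.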
BLM inh-2: confirmation of inhibitors of human Bloom syndrome helicase BLM | shares compounds with BLM inh-1 | BLM DNA unwinding, fluorescence quenching, biochemical | Potency, µM, for the others: max response, negative = inhibition, usual class: inhibitors | 40% of 220 active;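 further: strand separation dequenches TAMRA so unwinding raises red fluorescence; series mostly up to about 69 µM; nearly all actives have a fitted effect of over 45% in size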
RECQ1 inh conf: confirmation of human RECQ1 helicase inhibitors | shares compounds with RECQ1 inh-1 | RECQ1 helicase DNA unwinding, fluorescence | Potency, µM (titrated, usually from 229 µM), inactives show at the top dose activity change, negative = inhibition, most hits filed as inhibitors | AID 2708 | 28% of 610 active; further: nearly all actives have a fitted effect of over 45% in size
ADP FP counter: ADP displacement flagged in RECQ1 inhibitor counter-screen | shares compounds with RECQ1 inh-1 | ADP fluorescence polarization displacement counterscreen | Potency, µM (series often up to 228 µM), for the others: top-dose activity change, negative = inhibition, usual class: inhibitors | 27% of 530 active; further: nearly all actives have a fitted effect of over 45% in size
RECQ1 inh-2: blocks human RECQ1 DNA unwinding. shares compounds with RECQ1 inh-1. recombinant RECQ1 DNA unwinding, red fluorescence. Potency, µM (doses to about 119 µM), for inactives: top-dose activity, negative = inhibition, most hits filed as inhibitors. 15% of 1,100 active. AID 504841; further: nearly all actives have a fitted effect of over 50% in size
An asterisk follows results filed as active; i = inactive; u = inconclusive; x = not tested or not shown; [ ] = remark or other dose. Sampled rows, rich in hits. Any-hit rate of the full collection: about 0.9%. Unless noted, the call rests on the fitted dose curve; in most records, active means well fitted curve in the direction sought with a large enough effect; inconclusive means small, poorly fitted or top-dose-only effect, or another doubt; inactive means no such curve, though single readings can be large; an effect the other way counts as inactive or inconclusive. Unless noted, on the % scale 0 is the no-effect control and ±100 the full control effect; potency means the concentration at half of the fitted maximal effect.

SMILES	TDP1 inh	BLM inh-1	RECQ1 inh-1	APEX1 inh	GCN5L2 inh	LMNA splice mod	BLM inh-2	RECQ1 inh conf	ADP FP counter	RECQ1 inh-2
O=C(c1ccccc1O)N(Cc1ccco1)Cc1cccs1	-0.2%	x	x	x	x	x	x	x	x	x
Cc1ccc(-n2cccc2/C=C2\C(=N)N3N=C(c4ccco4)SC3=NC2=O)cc1	56.2µM*	20µM*	u	10µM*	u	u	28.9µM*	x	x	u
O=C(O)CC(CCc1ccccc1)OC1OC(CO)C(O)C(O)C1O (configuration not stated)	x	-9.1%	3.55µM*	0.355µM*	-22.9%	x	x	-10.6%[114 µM]	x	x
CC(=O)Oc1ccc(C(=O)[C@H]2[C@H]3C(=O)N(c4ccc5ccccc5c4)C(=O)[C@H]3[C@@H]3C=CC=NN32)cc1	1.4%	-10.6%	31.6µM*	12.8%	23.1%	-15.1%	x	x	x	u
Cn1nc(C(=O)Nc2nc3ccccc3[nH]2)c2ccccc2c1=O	6.9%	-15.4%	u	1.5%	10.4%	-19.0%	x	x	x	u
O=C(O)CCn1c2c(c3ccccc31)C[C@H](NS(=O)(=O)c1ccc(F)cc1)CC2	x	1.2%	x	x	3.3%	x	x	x	x	x
COc1cc(/C=C2\SC(N)=NC2=O)ccc1OCC(=O)Nc1ccc(C)cc1	-11.2%	-16.2%	u	2.4%	-2.8%	u	x	x	x	u
Oc1cc2c(cc1O)[C@@H](c1ccccc1)CNCC2	0.0%	-7.6%	-14.0%	19.9%	1.0%	10.8%	x	x	x	x
COc1ccc(C(=O)N(Cc2ccccc2)Cc2cccs2)c(O)c1	-5.8%	x	x	x	x	x	x	x	x	x
CCn1c(CSc2nnc(-c3ccncc3)n2C)nc2cc(C(=O)O)ccc21	-2.5%	-5.8%	14.1µM*	-9.8%	-11.4%	x	x	39.8µM*	7.08µM*	79.4µM*
NC(=O)NC(=O)COC(=O)c1ccc(OC(F)(F)F)cc1	1.2%	0.8%	i	0.1%	5.2%	-6.8%[46 µM]	x	x	x	x
O=C(O)c1ccccc1/C=N/NC(=O)c1cc(-c2ccco2)nc2ccccc12	x	14.1µM*	22.4µM*	22.4µM*	u	x	u	39.8µM*	39.8µM*	x
Oc1ccc([C@@H]2CNCCc3c2cc(O)c(O)c3Cl)cc1	11.9%[56.1 µM]	u	u	u	x	x	u	u	7.08µM*	x
COc1cccc(OC)c1-c1nn2c(-c3cc(-c4ccccc4)n[nH]3)nnc2s1	-7.8%	28.2µM*	11.2µM*	u	-0.6%	u	u	x	91.2%[91.9 µM]	x
CC(=O)OCCNc1nc(-c2ccccc2)nc2ccccc12	0.0%	0.7%	u	9.9%	-0.6%	-0.4%[46 µM]	x	x	x	-8.8%
CNC(=O)COC(=O)c1cc(-c2ccco2)nc2ccccc12	x	15.8µM*	22.4µM*	u	-26.7%	x	u	x	x	u
O=C(O)C1CCCCC1C(=O)Nc1cccc(C(=O)N2CCCCC2)c1 (configuration not stated)	0.0%	2.9%	13.5%	0.7%	-17.6%	-6.4%	x	x	x	x
N#CC1=C(N)n2c(s/c(=C\c3ccco3)c2=O)=C(C#N)C1c1ccco1 (configuration not stated)	u	-5.7%	8.91µM*	7.08µM*	-17.6%	-2.9%	x	x	x	-30.7%
COc1cc(NC(=O)c2ccccc2)c(OC)cc1NC(=O)Cc1cccs1	x	11.2µM*	12.6µM*	15.8µM*	u	x	16.2µM*	u	22.1%[91.9 µM]	u
O=C(CSCc1cccc(Br)c1)N=Nc1c(O)[nH]c2ccccc12	9.6%	-11.0%	i	5.7%	-17.6%	9.6%	x	x	x	x
FC(F)Oc1ccc(C2=Nn3c(nnc3-c3ccccc3C(F)(F)F)SC2)cc1OCC1CC1	x	x	x	-2.1%	x	x	x	x	x	x
Cc1cc2nc3c(=O)[nH]c(=O)nc-3n(C[C@H](O)[C@H](O)[C@H](O)COP(=O)(O)OP(=O)(O)OC[C@H]3O[C@@H](n4cnc5c(N)ncnc54)[C@H](O)[C@@H]3O)c2cc1C	x	-1.4%	x	x	-28.0%	x	x	x	x	x
O=C(O)CCCCCN1C(=O)/C(=C\c2cn(-c3ccccc3)nc2-c2cccs2)SC1=S	x	15.8µM*	-8.7%	-1.2%	u	x	32.4µM*	1.8%[69.1 µM]	x	x
COc1ccc2[nH]c(=O)c(CN(Cc3ccco3)Cc3nnnn3Cc3ccccc3)cc2c1	6.7%	-0.8%	i	2.3%	-24.9%	15.3%	x	x	x	x
CCOc1ccc2[nH]c(=O)c(C(c3nnnn3Cc3ccco3)N3CCN(C)CC3)cc2c1 (configuration not stated)	2.8%	1.12µM*	7.08µM*	u	0.1%	u	3.0%	23.8%[114 µM]	44.7µM*	4.1%
SMILES	TDP1 inh	BLM inh-1	RECQ1 inh-1	APEX1 inh	GCN5L2 inh	LMNA splice mod	BLM inh-2	RECQ1 inh conf	ADP FP counter	RECQ1 inh-2
Oc1ccc(NCc2cccc(OCc3ccc(F)cc3)c2)cc1	8.5%	14.1µM*	u	5.4%	-27.1%	u	u	x	x	-18.1%
O=C(COc1cccnc1[N+](=O)[O-])c1ccc(Cl)s1	1.2%	-24.0%	u	u	u	x	x	x	x	u
CN(C)c1ccc(/C=C2\SC(=O)N(CCc3nnc(N)s3)C2=O)cc1	x	-8.2%	u	-2.8%	-11.9%	x	x	x	x	u
CCn1c(C)c(C2=CCN(S(=O)(=O)c3ccccc3)CC2)c2ccccc21	6.8%	-5.8%	25.1µM*	-9.9%	-6.3%	u	x	50.1µM*	x	u
Cc1cc(C)nc(SCC(=O)OCC(=O)Nc2nc3ccccc3s2)n1	-3.4%	-11.1%	3.6%	-2.4%	-3.6%	-6.1%	x	x	x	x
COc1ccc(C(=O)Nc2cccnc2)cc1	-2.3%	0.4%	-5.7%	-7.1%	-3.4%	-7.9%	x	6.3%	u	x
Nc1c(C(=O)Nc2ccccc2F)sc2nc(-c3ccco3)ccc12	1.0%	-9.5%	5.3%	-6.1%	-3.8%	11.5%	x	x	x	x
Cc1c(O)ccc(/C=N/Nc2nc(-c3cccnc3)nc3ccccc23)c1O	2.6%	u	20µM*	-1.9%	-0.3%	x	24.1µM*	u	26.6%[91.9 µM]	x
O=C(COc1ccc([N+](=O)[O-])cc1)Nc1nnc(-c2cccnc2)s1	-8.6%	15.8µM*	u	u	u	14.3%[46 µM]	u	x	x	u
CC(C)CN(C[C@@H](O)[C@H](Cc1ccccc1)NC(=O)O[C@@H]1CCOC1)S(=O)(=O)c1ccc(N)cc1	x	x	x	-2.3%	x	x	x	x	x	x

Screens (PubChem)
